DT40 TDP1 CPT: DT40-hTDP1 cell growth loss with CPT. chicken DT40 Tdp1-/-;hTDP1 cells + 20 nM CPT, ATP luminescence, 48 h. Potency, µM (doses to about 46.2 µM), most hits filed as inhibitors. 12% of 420,000 active; note: nearly all actives have a fitted effect of over 55% in size
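Chicken DT40 Tdp1-/- cells stably complemented with human TDP1 were seeded at 400 cells/well in medium containing 20 nM camptothecin, exposed to pin-transferred compounds, and grown at 37 °C for at least 48 hr. Viability was read as ATP luminescence.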
DT40 TDP1 no CPT: qHTS for Inhibitors of human tyrosyl-DNA phosphodiesterase 1 (TDP1): qHTS in cells in absence of CPT. Potency, µM (titrated, usually from 46.2 µM), actives largely listed as inhibitors. DT40 Tdp1-/- hTDP1 cells, no CPT, ATP luminescence, 48 h. 15% of 420,000 active; note: nearly all actives have a fitted effect of over 55% in size
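Chicken DT40 Tdp1-/- cells stably complemented with human TDP1 were seeded at 400 cells/well with DMSO in place of 20 nM camptothecin. After compound pinning, cells grew at least 48 hr at 37 °C; viability read by CellTiter-Glo luminescence.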
IL1B secr inh: blocks inflammasome-driven IL-1 beta release | THP-1 LPS/ATP IL-1B secretion, AlphaLISA, 16 h; hits give low values | activity change, % at 57.5 µM | 4.7% of 360,000 active | AID 743279; in the data active = activity change below about -50%; inconclusive = mostly about -30% to -49%
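Secreted IL-1B measured by AlphaLISA bead assay after 16 h compound exposure of THP-1 cells; compounds (final up to 57.5 uM) added 1 h before LPS (250 ng/mL) and ATP (1.25 mM) stimulation; lower signal means less secretion.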
RORgamma inh: blocks mouse ROR gamma transcriptional activity. 5.4% of 310,000 active. P51450. Drosophila S2 Gal4-RORgamma UAS-luciferase reporter, 20 h. Potency, µM (titrated, usually from 53.6 µM), hits mostly inhibitors; note: nearly all actives have a fitted effect of over 60% in size
Target sequence (P51450 whole entry, looked up, the tested form may be a part): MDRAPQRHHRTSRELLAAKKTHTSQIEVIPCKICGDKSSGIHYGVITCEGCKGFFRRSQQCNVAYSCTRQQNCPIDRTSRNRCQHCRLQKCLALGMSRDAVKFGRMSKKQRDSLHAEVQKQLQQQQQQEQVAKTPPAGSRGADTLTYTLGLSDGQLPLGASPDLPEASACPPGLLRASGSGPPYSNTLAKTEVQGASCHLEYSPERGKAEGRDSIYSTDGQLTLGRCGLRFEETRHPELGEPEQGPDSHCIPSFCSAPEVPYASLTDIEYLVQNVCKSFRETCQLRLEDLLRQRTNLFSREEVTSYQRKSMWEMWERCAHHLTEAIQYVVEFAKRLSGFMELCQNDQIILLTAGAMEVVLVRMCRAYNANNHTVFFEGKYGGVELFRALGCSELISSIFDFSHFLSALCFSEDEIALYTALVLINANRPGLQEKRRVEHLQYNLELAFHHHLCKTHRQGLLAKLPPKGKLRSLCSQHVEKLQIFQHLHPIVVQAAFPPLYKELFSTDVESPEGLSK
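Drosophila Schneider cells stably carrying a metallothionein-driven Gal4 DBD–ROR gamma fusion and a UAS-Photinus luciferase reporter were exposed to compound for 1 hr, then induced with copper sulfate (700 uM final) for 20 hr at ambient temperature before luminescence reading.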
ELG1 repair inh: ELG1-dependent DNA repair inhibition. HEK293T ELG1-luciferase reporter, luminescence, 16 h; DNA damage induced by 5-fluorouridine. Potency, µM (highest dose often 46.1 µM), actives largely listed as inhibitors. 2.3% of 330,000 active; note: nearly all actives have a fitted effect of over 55% in size
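Overnight (16 hr) co-exposure of 2,000 cells/well to 5-fluorouridine and compound at 37 °C preceded detection. Luciferase was quantified via ONE-Glo luminescence; loss of signal denotes inhibition.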
Gal4-VP16 FLuc: Gal4-VP16 reporter inhibition counter-screen; Drosophila S2 Gal4-VP16 UAS-luciferase, luminescence, 20 h; Potency, µM (doses to about 53.6 µM), actives largely listed as inhibitors; 3.5% of 310,000 active;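 note: Gal4-VP16 expression switched on by copper sulfate through the metallothionein promoter; nearly all actives have a fitted effect of over 50% in size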
Hits are given with their value; [ ] = dose if it differs, or a comment. Only some compounds are listed: those with a hit (about 21% of all), similar ones and a draw of the others. Unless noted, calls come from the whole dose curve; as a rule, active = well fitted curve in the direction sought with a large enough effect; inconclusive = small, poorly fitted or top-dose-only effect, or another doubt; inactive = no such curve, though single readings can be large; an effect the other way counts as inactive or inconclusive.

COc1ccc(/C=N/NC(=O)c2nn(-c3ccc(Cl)cc3)c(=O)c3c(N)scc23)cc1 was read as DT40 TDP1 CPT 5.8µM, DT40 TDP1 no CPT 2.59µM, IL1B secr inh inactive, RORgamma inh inactive, ELG1 repair inh inactive and Gal4-VP16 FLuc inactive.
CCCCC(=O)/C=C/n1c(=S)oc2ccccc21 was read as DT40 TDP1 CPT 5.2µM, DT40 TDP1 no CPT 4.1µM, IL1B secr inh -101, RORgamma inh inconclusive, ELG1 repair inh inconclusive and Gal4-VP16 FLuc inconclusive.
For CCOC(=O)[C@H]1[C@H]2COc3ccccc3[C@@H]2N2C(=O)CN(CC3CCCO3)C(=O)[C@@]12C (stereo partly specified) the results were DT40 TDP1 CPT inactive, DT40 TDP1 no CPT inactive, IL1B secr inh inactive and ELG1 repair inh inconclusive.
Screening COc1ccc(/C=C2\C(=O)N(c3c(Cl)cc(Cl)cc3Cl)N=C2NC(=O)c2cccc([N+](=O)[O-])c2)cc1 returned DT40 TDP1 CPT 18µM, DT40 TDP1 no CPT inconclusive, IL1B secr inh -105, RORgamma inh inactive[10 µM], ELG1 repair inh inconclusive and Gal4-VP16 FLuc inactive.
For O=C(Nc1ccc(OC(F)F)cc1)c1nc(SCc2ccccc2F)ncc1Cl the results were DT40 TDP1 CPT inconclusive and DT40 TDP1 no CPT 13µM.
O=S(=O)(c1ccccc1)N1CCC2(CCN(Cc3ccncc3)CC2)CC1 was read as DT40 TDP1 CPT inconclusive, DT40 TDP1 no CPT 20.6µM, RORgamma inh inactive and Gal4-VP16 FLuc inactive.
Screening COc1ccccc1-c1ccc([C@@H]2C[C@H]3[C@H](CON3C)CN2C(=O)c2ccco2)cc1 returned DT40 TDP1 CPT inactive, DT40 TDP1 no CPT inconclusive and IL1B secr inh inactive.
For COc1cc([N+](=O)[O-])cc(/C=N/NC(=O)c2cc(C)nc3ccccc23)c1O the results were DT40 TDP1 CPT inconclusive, DT40 TDP1 no CPT inconclusive, IL1B secr inh inactive, RORgamma inh 5.6µM, ELG1 repair inh inactive and Gal4-VP16 FLuc 13µM.
Cc1cnc(NC(=O)C2CC(=O)N(c3cccc(Cl)c3)C2)s1 (stereo unspecified) was read as DT40 TDP1 CPT 7.31µM, DT40 TDP1 no CPT 5.8µM, IL1B secr inh inactive, RORgamma inh inactive, ELG1 repair inh inconclusive and Gal4-VP16 FLuc inactive.
`COC(=O)c1ccc2nc(NC(=O)CCS(=O)(=O)c3ccccc3)sc2c1` gave DT40 TDP1 CPT 8.2µM, DT40 TDP1 no CPT 9.2µM, IL1B secr inh inactive, RORgamma inh inactive, ELG1 repair inh inactive and Gal4-VP16 FLuc inactive.
For CCCn1nnnc1NCc1ccccc1OCc1cccs1 the results were DT40 TDP1 CPT inactive, DT40 TDP1 no CPT inactive, IL1B secr inh inactive, RORgamma inh inactive, ELG1 repair inh inactive and Gal4-VP16 FLuc inactive.
Screening Oc1ccc(-c2csc(-c3cccnc3)n2)cc1O returned DT40 TDP1 CPT 18µM, DT40 TDP1 no CPT 23µM, IL1B secr inh -78, RORgamma inh inactive, ELG1 repair inh inconclusive and Gal4-VP16 FLuc inactive.
For CCc1cc(SC#N)ccc1N the results were DT40 TDP1 CPT inactive, DT40 TDP1 no CPT inconclusive, IL1B secr inh -102, RORgamma inh inconclusive, ELG1 repair inh inactive and Gal4-VP16 FLuc inconclusive.
Screening COc1ccc(CNCCCSc2nnnn2C)c(OC)c1 returned DT40 TDP1 CPT inactive and DT40 TDP1 no CPT inactive.
For Cc1cc(C)c(C)c(OCCOCCNCc2ccccc2)c1 the results were DT40 TDP1 CPT inconclusive, DT40 TDP1 no CPT 18µM, IL1B secr inh inconclusive, RORgamma inh inactive, ELG1 repair inh inactive and Gal4-VP16 FLuc inactive.
`CNc1snc(C)c1C(=O)OC(C)C(=O)c1ccc(F)cc1` (stereo unspecified) gave DT40 TDP1 CPT 18µM, DT40 TDP1 no CPT 21µM, IL1B secr inh inactive and ELG1 repair inh inactive.
Cc1c(C(=O)NCc2ccc3c(c2)OCCO3)sc(=O)n1Cc1ccccc1F was read as DT40 TDP1 CPT inconclusive, DT40 TDP1 no CPT inconclusive and IL1B secr inh inactive.
`CCOC(=O)CC1(NC(=O)c2cc(COc3ccc(F)c(F)c3)on2)CCCCC1` gave DT40 TDP1 CPT 23µM, DT40 TDP1 no CPT 18µM, IL1B secr inh inactive, RORgamma inh inconclusive, ELG1 repair inh inactive and Gal4-VP16 FLuc inactive.
Screening Cc1nn2c(=O)cc(CN(C)c3ccccc3)nc2s1 returned DT40 TDP1 CPT inactive and DT40 TDP1 no CPT inactive.
`Cc1ccc(N(CC(=O)NCc2ccccc2Cl)S(=O)(=O)c2c(C)noc2C)cc1` gave DT40 TDP1 CPT inactive, DT40 TDP1 no CPT inconclusive, IL1B secr inh inactive, RORgamma inh inactive, ELG1 repair inh inactive and Gal4-VP16 FLuc inactive.
Screening CNC(=S)N/N=C/c1ccc(-c2cccc(C(=O)O)c2)o1 returned DT40 TDP1 CPT 9.2µM, DT40 TDP1 no CPT 8.2µM, IL1B secr inh inactive, RORgamma inh 7.1µM, ELG1 repair inh inconclusive and Gal4-VP16 FLuc inconclusive.
`N#C/C(=C\c1c(N(Cc2ccccc2)Cc2ccccc2)nc2ccccn2c1=O)C(N)=O` gave DT40 TDP1 CPT inconclusive, DT40 TDP1 no CPT inconclusive, IL1B secr inh inconclusive, RORgamma inh inconclusive, ELG1 repair inh 16.4µM and Gal4-VP16 FLuc 7.08µM.
For O=C(NCCCO)c1cc2c([nH]c3ccccc32)c(-c2ccccc2)n1 the results were DT40 TDP1 CPT 15µM, DT40 TDP1 no CPT 13µM, IL1B secr inh -88, RORgamma inh inactive, ELG1 repair inh inconclusive and Gal4-VP16 FLuc inactive.
`CC1CCN(c2nc3c(S(=O)(=O)c4ccc(Cl)cc4)nnn3c3ccsc23)CC1` gave DT40 TDP1 CPT inconclusive and DT40 TDP1 no CPT 16µM.
For CC(C)C[C@@H](CN1CCCC1CN1C(=S)NC[C@@H]1Cc1ccccc1)N1C[C@H](Cc2ccccc2)N(CCc2ccccc2)C1=S (stereo partly specified) the results were DT40 TDP1 CPT inconclusive, DT40 TDP1 no CPT 9.2µM and IL1B secr inh inactive.
For O=C(CCCCCN1C(=O)c2cccc3cccc(c23)C1=O)NCCO the results were DT40 TDP1 CPT inconclusive, DT40 TDP1 no CPT inconclusive, IL1B secr inh inconclusive, RORgamma inh inactive, ELG1 repair inh inactive and Gal4-VP16 FLuc inactive[10 µM].
For CC[C@@H]1Cc2[nH][nH]c(=O)c2[C@@H](c2ccc(Cl)cc2)O1 the results were DT40 TDP1 CPT inactive, DT40 TDP1 no CPT inactive and IL1B secr inh inactive.
`CCOCCCNC(=O)c1ccc(-n2c(-c3ccccc3)cc3c2CCCCC3)cc1` gave DT40 TDP1 CPT inactive and DT40 TDP1 no CPT inconclusive.
`CC(=O)c1ccc(N=C2C(=O)Nc3ccccc32)cc1` gave DT40 TDP1 CPT inconclusive, DT40 TDP1 no CPT 13µM, IL1B secr inh inactive, RORgamma inh inactive, ELG1 repair inh inactive and Gal4-VP16 FLuc inactive.
CCOc1ccc2nc(N3CCCC(C(=O)NC4CCCC4)C3)sc2c1 (stereo unspecified) was read as DT40 TDP1 CPT inconclusive, DT40 TDP1 no CPT 21µM, IL1B secr inh inactive, RORgamma inh inactive, ELG1 repair inh inactive and Gal4-VP16 FLuc inactive.

Source: PubChem BioAssay (National Center for Advancing Translational Sciences (NCATS))
